# Screening results from PubChem.
# CHT allo act – CHT positive allosteric modulators, primary screen, cell-based, membrane potential dye, choline EC20; High affinity choline transporter 1 (Homo sapiens), Q9GZV3; CHT-expressing cells; active compounds read high; LV-AA mutant CHT in HEK293 cells; B-score at 10 µM; 310,000 compounds, 0.49% hits;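 active = initial fluorescence not abnormally high and integrated response B-score, plate-corrected, over 3 SD above library mean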
# Target sequence (Q9GZV3 whole entry, looked up): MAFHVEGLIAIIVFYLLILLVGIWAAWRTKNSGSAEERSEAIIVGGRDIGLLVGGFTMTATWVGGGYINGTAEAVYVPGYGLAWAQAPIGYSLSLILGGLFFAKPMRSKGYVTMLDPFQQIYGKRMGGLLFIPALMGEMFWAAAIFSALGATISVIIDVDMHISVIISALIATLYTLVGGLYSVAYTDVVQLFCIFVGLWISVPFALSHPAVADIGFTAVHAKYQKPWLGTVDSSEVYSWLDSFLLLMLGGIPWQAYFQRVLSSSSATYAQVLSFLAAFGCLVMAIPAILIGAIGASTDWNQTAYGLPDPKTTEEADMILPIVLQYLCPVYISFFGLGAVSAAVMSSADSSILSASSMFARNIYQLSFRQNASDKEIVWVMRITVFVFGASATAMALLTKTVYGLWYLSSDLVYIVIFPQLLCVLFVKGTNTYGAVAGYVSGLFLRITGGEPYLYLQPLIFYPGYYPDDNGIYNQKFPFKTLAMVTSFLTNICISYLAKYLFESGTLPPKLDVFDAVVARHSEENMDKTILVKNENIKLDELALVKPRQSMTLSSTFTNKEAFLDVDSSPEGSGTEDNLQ
# CHT inh – inhibitors of human choline transporter CHT | 310,000 compounds, 0.86% hits | High affinity choline transporter 1 (Homo sapiens), Q9GZV3 | CHT-expressing cells, membrane potential dye, choline response; active compounds read low | B-score at 10 µM;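 active = B-score over 3 SD under the library average, and starting fluorescence ratio not unusually high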;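 also: choline stimulus applied at its EC90 after an EC20 pre-addition; B-score computed on integrated fluorescence ratio after choline addition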
# Kir21 block – inhibitors of mouse Kir2.1 inward-rectifier potassium channel | 310,000 compounds, 0.85% hits | HEK293-Kir2.1, FluxOR thallium flux fluorescence; active compounds read low | B-score at 10 µM | AID 1672, 2009 | Inward rectifier potassium channel 2 (Mus musculus), P35561;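 active = fluorescence ratio B-score at or below minus 3 SD of library scores, with starting-brightness B-score within 2 SD, cut at about -4.2 in these data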;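 also: channel flux triggered by added potassium and thallium sulfate stimulus; B-score of peak minus minimum fluorescence over baseline after thallium stimulus; more negative B-score means stronger Kir2.1 block with less thallium influx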
# TAG inh – inhibitors of triacylglycerol accumulation, primary screen, cell-based, uHTS, fluorescence, H9c2. inhibition, % at 12.5 µM. AID 651582, 2012. 230,000 compounds, 0.66% hits. H9c2 cells, Nile Red lipid (TAG) fluorescence; cells loaded with 200 µM oleic acid;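 active = pattern-corrected inhibition of lipid staining of at least 50% with the nuclear-stain viability signal not falling by more than 50%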;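 also: 0% = DMSO wells and 100% = triacsin C control wells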
# Starred values were filed as active, the others as inactive; i = inactive; / = no result shown. Hits are enriched below; roughly 2% of the tested compounds scored in any of these assays.
SMILES,CHT allo act,CHT inh,Kir21 block,TAG inh
CCN(CC)c1ccc(C(=O)NNC(=O)CN2C(=O)NC(C)(c3ccccc3)C2=O)cc1 (stereo unspecified),/,/,/,-2
COc1ccc(C2C(C(C)=O)=C(O)C(=O)N2c2ccc(F)cc2)cc1 (stereo unspecified),i,i,0.3,6
COc1cccc(C2=CC(c3ccc(N(C)C)cc3)n3ncnc3N2)c1 (stereo unspecified),i,-9.3*,0.76,/
COc1ccc(S(=O)(=O)N2CCc3ccccc3C2)cc1OC,i,i,-4.2*,/
N#Cc1cn(OCc2ccccc2)c(=O)[nH]c1=O,i,i,-0.3,/
CCc1ccc(OCC(=O)Nc2ccc3c(c2)OCCO3)cc1,i,i,-4.7*,/
C[C@H](NC(=O)OC(C)(C)C)c1nnc(SCC(=O)Nc2cccc(Cl)c2)o1,i,i,-4.3*,/
O=C1NC(Cc2ccc(O)cc2)c2nc3cc(F)c(F)cc3c(=O)n2-c2cc3ccccc3cc21 (stereo unspecified),/,/,/,12
Cc1cccc(-c2nnc(SCC#N)n2-c2ccccc2)c1,i,i,-3.8,-13
CN1C(=O)C(O)(C2CCCCCC2=O)c2ccccc21 (stereo unspecified),i,i,-0.16,/
OC1(c2ccc3c(c2)OCO3)CCN(Cc2ccc(F)cc2)CC1,i,i,-4.5*,5
CCCCCCCCCCCCCCCC[n+]1ccc(C(N)=O)cc1,i,i,/,/
Cc1ccc(-c2noc(CCC(=O)NCCN3CCc4ccccc4C3)n2)cc1,i,i,-8.8*,12
Cc1ccc(C(=O)c2no[n+]([O-])c2C(=O)c2ccc(C)cc2)cc1,i,i,-7.9*,52*
CCN1C(N(C)CCc2c[nH]c3ccccc23)=N[C@@H](c2cccc(C(F)(F)F)c2)C(C(=O)OC)=C1C,/,/,/,112*
NS(=O)(=O)c1ccc(CCNCc2cc(Br)ccc2OCc2ccccc2)cc1,i,i,-8.2*,1
O=C(CSCc1ccc(Br)cc1)NCCc1ccccc1,i,i,-4.8*,/
Cc1c(C(=O)NC2CCN(Cc3ccccc3)C2)oc2ccc(Br)cc12 (stereo unspecified),i,i,-10*,/
O=C(O)CCCC1(C(=O)O)CCCC1,/,/,/,-6
OC(CNCCc1ccc(Cl)cc1)COc1cc(Cl)ccc1Cl (stereo unspecified),i,i,-14*,/
CON(C)c1nc(OCCNC(=O)OCc2ccc(Cl)cc2Cl)nc(N(C)C)n1,i,i,-4.3*,-1
O=C(NCC1CCCO1)c1cc(-c2ccccc2F)no1 (stereo unspecified),i,i,1.8,/
CN(Cc1cn(C)nc1-c1ccc(Oc2ccccc2)cc1)Cc1cnc2ccccn12,i,i,-5.1*,-25
CC(C(=O)OCC(=O)c1cccc([N+](=O)[O-])c1)N1C(=O)C2C3CCC(C3)C2C1=O (stereo unspecified),i,i,0.06,/
CCCN1C(=O)/C(=C2\SC(N3CCCCC3)=NC2=O)c2ccccc21,i,i,0.1,51*
SMILES,CHT allo act,CHT inh,Kir21 block,TAG inh
CC(C)c1ccc(OCc2ccc(C(=O)N3CCCC3)o2)cc1,7.1*,i,-0.96,/
O=S(=O)(/C(=C/c1ccc(C(F)(F)F)cc1)c1nc2ccccc2[nH]1)c1ccccc1,i,i,-7.6*,/
CCN1C(=O)/C(=C/N(C(C)=O)c2ccccc2)N(c2ccccc2)C1=S,i,i,-4.5*,19
CCC(C)(C)c1ccc(OCCCC[n+]2ccc(C)cc2)c(C(C)(C)CC)c1,i,i,-4.9*,/
Cc1ccc(SCc2c(C#N)c3ccccc3n2C)cc1,i,i,-6.6*,-16
COc1cc(CNC2CCCC2)cc(Cl)c1OCc1ccccc1Cl,i,i,-9.3*,/
Cc1ccc([C@@H]2CC=C(C(=O)O)[C@H](c3ccc(Cl)cc3)N2S(=O)(=O)c2ccc(C)cc2)cc1,i,i,/,12
CCn1c2ccccc2c2cc(CN3CCN(C(=O)c4ccco4)CC3)ccc21,i,i,-0.71,-10
CCCc1ccc(NS(=O)(=O)c2c(C)oc(C)c2C(=O)OC)cc1,i,i,-1.1,-14
CCOc1ccc(NS(=O)(=O)c2cc(NC(=O)CCS(=O)(=O)c3ccc(C)cc3)ccc2OC)cc1,i,-5.1*,-2.4,2
COc1ccc(-c2cc(N)n(S(=O)(=O)c3c(F)c(F)c(F)c(F)c3F)n2)cc1OC,i,-7.7*,-3.3,/
CN1CCCC(OC(=O)/C(C#N)=C/c2ccccc2)C1 (stereo unspecified),i,i,0.39,4
Cc1ccc(-n2nnnc2C(Cl)c2nnnn2-c2ccc(C)cc2)cc1,/,/,-12*,/
CN(C(=O)C(Cl)Cl)c1ccc(OC(=O)c2ccco2)cc1,i,i,-4.7*,-1
O=C1OCC2=C1C(c1ccc(F)cc1)c1cc3c(cc1N2)OCO3 (stereo unspecified),/,/,/,-9
CN(CCOc1ccccc1)S(=O)(=O)c1ccccc1C#N,/,/,/,21
COc1ccc(-c2noc(CCC(=O)NCCCN3CCC(Cc4ccccc4)CC3)n2)cc1,i,i,-4.6*,37
O=C(NCCCN1CCCC1=O)c1ccccc1OCc1ccc(Cl)cc1Cl,/,/,/,-12
CCn1cc(SCC(=O)NCc2ccc3c(c2)OCO3)c2ccccc21,i,i,-4.7*,1
CSc1ccc(CN2CCN(CC=C(C)C)C(CCO)C2)cc1 (stereo unspecified),i,i,-0.5,-2
Cc1cc(C)c(OCCCNCc2ccccc2)c(Br)c1,i,i,-16*,/
CC(OC(=O)c1ccc(CN2CCCC2=O)cc1)C(=O)Nc1ccc(Cl)cc1 (stereo unspecified),/,/,/,-28
Cc1cc(N2CCCC2)c(F)cc1/C=C\[N+](=O)[O-],/,/,-7.7*,-5
CN(C)CCCNc1ncnc2oc(-c3ccccc3)c(-c3ccccc3)c12,i,i,-4.6*,/
COc1ccc(NC(=O)CS(=O)(=O)c2ccccc2Cl)cc1,i,i,0.56,/
SMILES,CHT allo act,CHT inh,Kir21 block,TAG inh
COc1cc(CNC2CCCC2)cc(OC)c1OC,i,i,2.1,/
CCOc1cc(C2NC(=O)CCC2[N+](=O)[O-])cc(Br)c1OCC (stereo unspecified),i,i,0.44,/
O=[N+]([O-])c1cc(Br)c(Nc2ccccc2)c([N+](=O)[O-])c1,i,i,0.24,/
O=C1NC(Cc2c[nH]c3ccccc23)C(=O)N1CCOc1ccc(F)cc1 (stereo unspecified),i,i,-5.3*,3
O=C(NCCCN1CCOCC1)c1ccc(NS(=O)(=O)c2cccc([N+](=O)[O-])c2)cc1,i,i,0.13,-5
COc1ccc([C@H]2CC(=O)C=C(c3ccnc4ccc(Cl)cc34)C2)cc1,/,/,/,-23
COc1cc(C(=O)NC2CCN(C)CC2)ccc1Nc1ncc2c(n1)N(Cc1ccccc1)CCC(=O)N2C,/,/,/,87*
C=CCNC(=S)N1CCN(c2ncc3c(=O)c(C(=O)O)cn(CC)c3n2)CC1,i,i,-0.09,/
c1ccc(CCNCCCOc2cccc3ccccc23)cc1,i,i,-16*,/
